NS1 inh: inhibitors of influenza NS1 protein function; Potency, µM (top dose mostly 46.1 µM), for the others: at the top dose activity, positive = more growth; 270,000 tested, 0.4% active; AID 2326; note: potency is the fitted concentration of half-maximal effect; actives are rising curves; nearly all actives have a fitted effect of over 50% in size
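A cell-based growth assay was used: compounds that relieve NS1-induced slow growth of budding yeast raise OD600. Assay medium was yeast nitrogen base with ammonium sulphate and -URA supplement, pH 6.0, with 2% galactose.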
Pf growth 96h: inhibits malaria parasite growth, 96 h | 320,000 tested, 6.9% active | Potency, µM (top dose mostly 28.7 µM), for the others: top-dose activity change, negative = inhibition, most hits filed as inhibitors | P. falciparum luciferase reporter growth, 96 h; active = well fitted inhibition curve with a large enough effect; inconclusive = small, poorly fitted or top-dose-only effect, or another doubt; inactive = no such curve, though single readings can be large or run the other way; note: potency is the fitted concentration of half-maximal effect; % is set by controls: 0 for no effect and ±100 for the full control effect
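P. falciparum expressing integrated firefly luciferase grown in erythrocytes (2% hematocrit, 0.05% parasitemia final) with compounds for 96 hours at 37 C, 5% CO2. Growth inhibition read as loss of luminescence after adding luciferase detection reagent.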
Cycloheximide cs: counter-screen for Shiga toxin inhibitors: cycloheximide protein synthesis inhibition; cell reporter, cycloheximide protein synthesis inhibition counterscreen; max response, %; 300,000 tested, 12% active; AID 2314; in the data active = max response mostly above about 13%, no sharp cut-off; inactive = mostly below about 14%; note: read at 38.3 µM for the half of the compounds with a filed dose; 0% is about no effect
Pf growth 48h: P. falciparum growth inhibition at 48 hours (one generation); P. falciparum luciferase growth in erythrocytes, 48 h; Potency, µM (titrated, usually from 28.7 µM), for the others: top-dose activity change, negative = inhibition, hits mostly inhibitors; 310,000 tested, 5.9% active; AID 504832; active = well fitted inhibition curve with a large enough effect; inconclusive = small, poorly fitted or top-dose-only effect, or another doubt; inactive = no such curve, though single readings can be large or run the other way; note: potency is the fitted concentration of half-maximal effect; % is set by controls: 0 for no effect and ±100 for the full control effect
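Luciferase-expressing parasites in RBCs, 2% Hct / 0.1% parasitemia final; RPMI 1640 + 0.5% Albumax; 37 C, 5% CO2, one generation; luminescence read-out, lower signal = inhibition.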
Shiga toxin inh: Shiga toxin inhibition; Vero cells, Shiga toxin protein synthesis inhibition reporter; inhibition, % at 38.7 µM; 290,000 tested, 9.2% active; AID 2315; in the data active = inhibition mostly above about 28%, no sharp cut-off; inactive = mostly below about 43%; note: 0% is about no effect
SARS PLP yeast: inhibitors of SARS-CoV papain-like protease in yeast | S. cerevisiae expressing SARS-CoV PLpro, growth rescue | Potency, µM (doses to about 32.9 µM), without a hit: at the highest dose activity, positive = growth rescue, usual class: activators | 330,000 tested, 0.19% active | AID 485353; note: potency is the fitted concentration of half-maximal effect; 0% is about no effect; nearly all actives have a fitted effect of over 55% in size
Numbers without * were called inactive; i = inactive; ? = inconclusive; / = no result shown; + = active, no number; [ ] = remark or other dose. Shown are actives, neighbours in structure and some others; about 21% of the full set was active somewhere. Unless noted, calls come from the whole dose curve.

SMILES	NS1 inh	Pf growth 96h	Cycloheximide cs	Pf growth 48h	Shiga toxin inh	SARS PLP yeast
CC(O)C(NS(=O)(=O)c1ccc(Cl)cc1)C(=O)OCC(=O)c1c[nH]c2ccccc12 (stereo not given)	4%	0%	-4	-14%	-4	0%
Cc1cc(NC(=O)CSc2nc3ccccc3[nH]2)n(-c2ccccc2)n1	2%	4.7µM*	-2	1.9µM*	17	1%
O=C(CNC(=O)c1cccc([N+](=O)[O-])c1)NC1CCCc2ccccc21 (stereo not given)	/	?	/	-7%	/	0%
O=C(NCCO)C(O)C(O)C(=O)NCCO (stereo not given)	1%	5%	11	-1%	23	0%
COc1cc(OC)c2c(-c3ccccc3)cc(=O)oc2c1C(CC(=O)N1CCN(c2ccccc2)CC1)c1ccc(N(C)C)cc1 (stereo not given)	1%	?	9	?	-5	0%
Cc1ccc(-n2cc(CNC(C)Cn3cncn3)c(-c3ccc(F)cc3)n2)cc1 (stereo not given)	-5%	11%	10	7.4µM*	39	-2%
Cc1cc2cc(CNC(=O)c3ccc4c(c3)OCO4)ccc2[nH]1	2%	45%	20*	7%	66	-5%
CCCCNc1cc(C)nc(NCc2ccccc2)n1	-144%	0.83µM*	14	1.5µM*	42	-12%
O=C(NCCc1ccccn1)C(F)(F)C(F)(F)C(F)(F)C(F)(F)C(F)(F)C(F)F	6%	?	14*	-6%	-5	5%
CCCN1C(=O)/C(=C/c2nc3ccccc3c(=O)[nH]2)c2cc(C)ccc21	-2%	?	11*	?	9	0%
Cc1cc(C#N)c(C)n1-c1cc(S(=O)(=O)N2CCOCC2)ccc1N1CCCC1	2%	?	-2	?	-1	/
CCOC(=O)CCNC(=O)N1CCCC(N2CCN(c3ccc(OC)cc3)CC2)C1 (stereo not given)	7%	2.9µM*	-4	-2%	/	1%
Cc1nn(C(C)C(=O)N2CCc3ccccc32)c(C)c1[N+](=O)[O-] (stereo not given)	1%	5.2µM*	-3	?	-22	?
COc1ccc(-c2csc(NC(=O)Nc3ccccc3)n2)cc1	3%	-3%	8	/	41	5%
Cc1ccc(N(Cc2ccco2)C(=O)c2ccc(N3CCCCC3)c([N+](=O)[O-])c2)cc1	26%	12µM*	44*	0%	106*	-4%
CCN(CC)c1cc(C)c2cc(NC(=O)c3ccccc3OC)ccc2n1	/	9.3µM*	0	?	8	1%
O=[N+]([O-])c1ccc2nonc2c1Nc1ccccc1	-12%	-18%	23*	3%	43	6%
O=C(N/N=C/c1ccccc1O)NC12CC3CC(CC(C3)C1)C2	-6%	2.6µM*	46*	1.2µM*	139*	-3%
CCSc1nc2ccccc2n1CC(=O)OC	-1%	1%[5.75 µM]	-1	2%	14	1%
O=C(CSc1ccc(Cl)cc1)NC1CCCc2ccccc21 (stereo not given)	-8%	-17%	-1	-2%	13	22%
Cc1ccc(Cn2ncc3c(N4CCN(C)CC4)ncnc32)cc1	/	7.4µM*	-5	-12%	14	0%
O=C(CCCl)N1CCCC2(CCCCC2)C1	1%	9%	-1	6%	4	0%
O=C(Cc1nc2ccccc2[nH]1)c1ccc(Cl)cc1	-18%	?	23*	2.3µM*	62*	-2%
CN(C)c1ccc(NC(=O)c2ccc3c(c2)nnn3C)cc1	-1%	15%	18*	36%	46*	0%
Cc1ccc(C#CC[N+]2(C)CCCCC2)cc1	0%	1.9µM*	-3	6.6µM*	5	1%
SMILES	NS1 inh	Pf growth 96h	Cycloheximide cs	Pf growth 48h	Shiga toxin inh	SARS PLP yeast
CC(NC(=O)c1ccccc1)C(=O)N/N=C/c1cccc([N+](=O)[O-])c1 (stereo not given)	/	29%	17*	41%	93	-1%
O=C(Cn1ncc(Cl)c(Cl)c1=O)N1CCOCC1	/	?	23*	?	38*	2%
COc1ccc(Cl)cc1NC(=O)CSc1nc(=O)n(CCN(C)C)c2c1CCCC2	/	?	/	?	/	-5%
CC(C)Cn1cnc2c(Sc3c([N+](=O)[O-])ncn3C)nc(N)nc21	-3%	/	/	/	/	/
CCOc1cc(NS(=O)(=O)c2ccc(NC(C)=O)cc2)c(OCC)cc1NC(=O)c1cccs1	0%	5%	-1	-4%	-1	13%
N#Cc1c(/N=C/c2cccnc2)sc2c1CCCC2	-5%	11%	-1	6%	15	-1%
c1ccc(Nc2nc(-c3ccccn3)cs2)cc1	-179%	-48%	41*	6%	108*	/
CCC(C)NCC(=O)Nc1ccc(-c2nc3cc(NC(=O)CNC(C)CC)ccc3o2)cc1 (stereo not given)	-3%	-14%	-4	?	19	-3%
CC(C)CSc1nsc(N)n1	2%	/	31	98%	50	-14%
O=C(COc1ccc([N+](=O)[O-])cc1)N(Cc1cccs1)C1CCS(=O)(=O)C1 (stereo not given)	-3%	-7%	-5	-4%	1	9%
COc1ccc(NC(=O)CCCc2nnc3n(C)c(=O)c4sccc4n23)cc1	0%	?	-3	24%	-4	12%
Cc1cc(C)c2nc(Cl)c(CN(Cc3ccco3)C(=O)Nc3ccccc3C)cc2c1	?	?	10	12µM*	14	-17%
Cc1ccc(Nc2nc(CSc3nnnn3C)cs2)cc1	-10%	224%	39*	173%	42*	21%
O=C(Nc1ccccc1)Nc1nnc(-c2ccccc2)s1	4%	81%	19	82%	9	0%
C/C(=N\NC(=O)c1ccccc1)c1ccc(N2CCOCC2)cc1	-21%	21%	58*	/	54*	5%
CCC(C)(C)C1CCc2[nH]nc(C(=O)NCCNC(=O)OC(C)(C)C)c2C1 (stereo not given)	/	-22%	/	?	/	-2%
Cc1onc(-c2ccccc2Cl)c1C(=O)N1CCC(Cc2ccccc2)CC1	-72%	?	-2	?	-7	-7%
Cc1cc(C)cc(NC(=O)Nc2ccc(-n3ccc(C(F)(F)F)n3)cc2)c1	11%	?	11	12µM*	29	-1%
COCCNc1nnc(SCC(=O)NNC(=O)c2ccccc2)s1	6%	18%	-1	15%	-1	1%
Cc1ccc(C2C3C(=O)N(c4ccccc4)C(=O)C3N3CCCN23)cc1 (stereo not given)	-2%	206%	28*	81%	-9	1%
COc1ccc(N=C2NC(=O)/C(=C\c3ccco3)S2)cc1	/	-17%	23*	?	66*	-1%
Cc1nc(-c2ccc(NC(=O)c3ccccc3)cc2)cs1	1%	-6%	-4	-26%	-9	6%
Cn1nnnc1SCc1csc(Nc2ccccc2)n1	-4%	143%	28*	42%	123*	4%
Cc1ccc2cc3cc(C(=O)N4CCN(Cc5ccccc5)CC4)sc3nc2c1	-3%	16%	-1	/	-14	-5%
C/C(=N\Nc1ccc(Cl)c(C(=O)O)c1)c1cc2ccccc2o1	/	-3%	80*	95%	+	-6%
CCN1C[C@]2(C)CC[C@H](O)[C@@]34[C@@H]5C[C@@H]6[C@@H](OC)C[C@@](O)(C5[C@H]6O)[C@@H](C[C@@H]23)[C@@H]14	-1%	/	/	/	/	/
O=C(NC1CCOC1)c1ccc(OC2CCN(CCc3ccccc3)CC2)cc1 (stereo not given)	-6%	2.3µM*	0	-6%	-3	1%
CCCC(c1nnnn1Cc1ccc2c(c1)OCO2)N1CCC(C(N)=O)CC1 (stereo not given)	0%	-8%	-3	-5%	3	0%
O=C(CSc1nnc(-c2ccncc2)n1-c1ccccc1)N1CCN(c2ccc(Cl)cc2)CC1	4%	?	-3	/	-2	8%

Bioassay records: PubChem BioAssay, National Center for Advancing Translational Sciences (NCATS)
